According to PubChem BioAssay AID894 (National Center for Advancing Translational Sciences (NCATS), 2007):
Several values for one entry are separate records, joined by “and”; a condition that tells them apart may be missing. Identical values can stand only once. In all, about 150,000 compounds went through this assay and about 6,500 (4.3%) were called active. Another 12% or so got no clear call; they are omitted. Calls come from the whole dose curve; as a rule, active = well fitted inhibition curve with a large enough effect (not every such curve was filed as active); inconclusive = small, poorly fitted or top-dose-only effect, or another doubt; inactive = no such curve, though single readings can be large or run the other way. The entries come from a sample that favours actives as a whole.

The molecules below were run against 15-hydroxyprostaglandin dehydrogenase [NAD(+)] (Homo sapiens) (UniProt P15428) (assay: qHTS Assay for Inhibitors of HPGD (15-Hydroxyprostaglandin Dehydrogenase)). Settings: purified HPGD, NADH fluorescence kinetic, PGE2 substrate; activity change, negative = inhibition: active compounds read low.
In short: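 NADH formation kinetics: reaction with 30 uM PGE2 and 1 mM NAD+ (final), 20 nM enzyme, Tris-HCl pH 8 with Tween 20, after 15 min compound preincubation at room temperature. Fluorescence change, last versus first of five reads.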
% is set by controls: 0 for no effect and ±100 for the full control effect; potency is the fitted concentration of half-maximal effect.

Chain of 15-hydroxyprostaglandin dehydrogenase [NAD(+)] (Homo sapiens) (P15428 whole entry, looked up): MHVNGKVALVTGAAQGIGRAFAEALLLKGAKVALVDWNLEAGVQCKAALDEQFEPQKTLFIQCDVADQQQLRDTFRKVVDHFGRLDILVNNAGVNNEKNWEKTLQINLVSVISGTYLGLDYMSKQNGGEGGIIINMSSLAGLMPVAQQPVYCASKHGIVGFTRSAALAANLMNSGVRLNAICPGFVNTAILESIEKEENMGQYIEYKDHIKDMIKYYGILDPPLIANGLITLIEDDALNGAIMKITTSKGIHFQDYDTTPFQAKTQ

Activity change, negative = inhibition, inactive:
O=C(OCC(=O)c1c[nH]c2ccccc12)c1cccc(O)c1 -8.39%, C=CCn1c(CC(=O)Nc2cccc(OC)c2)nnc1SCC(=O)NC1CCCCC1 -4.23%, O=C(NNC(=S)NCc1ccccc1)c1ccc(OC(F)F)cc1 -6.63%, Cc1ccccc1CN(c1ccc(C(=O)NCC2CCCO2)cc1)S(C)(=O)=O (configuration not stated) -4.02%, CSc1ccccc1C(=O)Nc1cccc(C(C)=O)c1 -4.99%, CC(=O)Nc1ccc(NC(=O)C(C)OC(=O)c2ccccc2C(=O)c2ccc(Cl)c([N+](=O)[O-])c2)cc1 (configuration not stated) -2.62%, COc1ccc(NS(=O)(=O)c2ccc(NC(=S)NC(=O)CC(C)C)cc2)cc1 -14.4%, N=c1n(CCc2ccccc2)c2ccccc2n1Cc1ccccc1F -8.4%, Cc1cc([N+](=O)[O-])ccc1NC1CCCC1 -16.1%, COc1cccc(/C=N\NC(=O)C2=NNC(=O)C2C)c1O (configuration not stated) -11.9%, Cc1ccccc1NC(=O)CSC1=NCCN1 -5.67%, CCNC(=O)NC(=O)C(C)OC(=O)C1CCN(S(=O)(=O)c2ccccc2F)CC1 (configuration not stated) -13.3%, COc1cc2c(cc1OC)C(=O)NCC(C)(C)O2 -19.2%, Cc1ccc(S(=O)(=O)N(CC(=O)N2CCc3ccccc3C2)c2cccc(Cl)c2)cc1 -8.94%, CCCC/C(C)=N/NC(=O)NC1CCCCC1 -6.12%, NS(=O)(=O)c1ccc(CNC(=O)c2ccc(Cl)cc2[N+](=O)[O-])cc1 -16.4%, O=C(CN1CCN(S(=O)(=O)c2ccc(Br)cc2)CC1)Nc1ccccc1C(=O)c1ccccc1 -12.5%, CNC(=S)NNC(=O)c1sccc1OCc1ccccc1 1.03%, CC(C)NC(=O)CSc1ccccc1C(=O)NCc1ccc2c(c1)OCO2 -1.41%, COc1ccc(Cc2nnc(N/N=C/c3ccccc3O)[nH]c2=O)cc1OC -16.1%, O=C1OC(OC(=O)c2ccccc2Br)C(N2CCOCC2)=C1Cl (configuration not stated) -15.3%, C=CCOC(=O)NC(c1ccc(F)c(F)c1)C(C(=O)COC)C(=O)OC (configuration not stated) -10.1% and -9.32%, COc1nc(N(C)C)nc(N2CC(=O)N(CCNS(=O)(=O)c3ccc(C)cc3)C2=N)n1 -10.5%, CN(C)S(=O)(=O)c1cc(NC(=O)CN2C(=O)NC3(CCCc4ccccc43)C2=O)ccc1Cl (configuration not stated) -12.7%, COC(=O)CCCC1=CC2=CC(=O)C(C)(OC(=O)c3cccs3)C(=O)C2=CN1c1ccc(CO)cc1 (configuration not stated) -7.14%, O=C(NCCN1CCOCC1)c1ccc2c(c1)ncn2C1CCCC1 -2.32%, Cc1ccnc(NC(=O)c2ccoc2C)c1 -2.58%, O=C(NC(Nc1nc2ccc([N+](=O)[O-])cc2s1)(C(F)(F)F)C(F)(F)F)c1ccccc1 -5.24%, COc1ccc(NC(=O)COC(=O)c2ccc(NS(=O)(=O)/C=C/c3ccccc3)cc2)cc1 -13.7%, Cc1cccc(N2Cc3ccccc3C2=NC(=O)c2ccc(Cl)nc2)c1 -15.5%, Cc1nn(CC(=O)Nc2nc3ccccc3s2)c(C)c1[N+](=O)[O-] -4.84%, Cc1ccc(C(=O)NC(=S)NCCN2CCOCC2)cc1 -5.64%, CN(CC(=O)Nc1ccc(S(=O)(=O)N2CCCC2)cc1)Cc1ccc(Cl)c(Cl)c1 -13.8%, O=C(Nc1ccc2c(c1)OCCO2)c1ccncc1 -1.78%, C=CC1=C2C=C(C3CC3)N(C(CO)CO)C=C2C(=O)C(C)(OC(=O)c2ccco2)C1=O (configuration not stated) -2.61%, Cc1ccc(N(Cc2cc3ccccc3[nH]c2=O)C(=O)c2cccs2)cc1 -11%, CCCOc1ccc(NC(=O)CC2C(=O)N(C)C(=S)N2Cc2ccc3c(c2)OCO3)cc1 (configuration not stated) -0.216%, O=C(NCc1ccco1)c1ccc(Cn2c(=O)c3sccc3n(Cc3ccc(F)cc3)c2=O)cc1 -17.7%, CC(=O)c1cc(-c2ccccc2)n(CCC(=O)NC2CCCCCC2)c1C -4.2%, Cc1ccc(C2CC(=O)NC(SCC(=O)OCc3ccccc3)=C2C#N)o1 (configuration not stated) -25.8%, CCCc1nnc(NC(=O)c2cccs2)s1 -3.96%, O=C(NCc1ccco1)O[C@@H]1C(=O)c2cc(Br)ccc2O[C@H]1c1ccc2c(c1)OCO2 -7.84%, CCOC(=O)c1nnn(-c2nonc2-n2cccc2)c1CN1CCOCC1 -13.3%, COc1cc(OC)cc(C(=O)Nc2ccc(S(=O)(=O)Nc3cc(C)on3)cc2)c1 -20.6%, COc1ccc(-c2cc(C(=O)NCc3ccco3)no2)cc1OC -10.4%, CC(C)C(=O)Nc1ccc(C(=O)NNC(=O)c2cccs2)cc1 -13.5%, Cc1cccc(NC(=O)c2sc3nc4c(c(-c5ccco5)c3c2N)CCC4)c1 -21.6%, CC(=O)N/C(=C/c1ccc(OC(F)F)cc1)C(=O)O -3.55%, O=C(Nc1nnc(SCc2ccccc2)s1)c1ccco1 -28%, Cc1ccc(CC2S/C(=C(/C#N)C(=O)N3CCOCC3)N(c3ccccc3)C2=O)cc1 (configuration not stated) -13.9%, CCCc1cc(=O)[nH]c(SCC(=O)N2CCN(S(=O)(=O)c3ccc(C)cc3C)CC2)n1 -0.796%, Cn1c(CNC(=O)c2ccccc2F)nnc1SCc1ccc(F)cc1 -8.88%, CSC1=N/C(=C\c2ccc3c(c2)OCO3)C(=O)S1 -15.7%, CCOc1cccc(NC(=O)C2CCCN(S(=O)(=O)c3ccc(OC)cc3)C2)c1 (configuration not stated) -17%, C/C(=N\NS(=O)(=O)c1ccc(Cl)cc1)c1ccc(NC(=O)c2ccco2)cc1 -18.3%, CCC(C)NCCOCCOc1ccc(Br)cc1C (configuration not stated) -6.54%, COc1ccc(-c2nc3c(c4c2C[C@H](c2ccccc2)OC4)CN(C(=O)c2cccnc2)CC3)c(C)c1 -9.44%, S=C(NCCc1ccccc1)NCc1ccccc1Cl -18.9%, C=CCOc1c(Br)cc(/C=N\n2nnnc2N)cc1OC -12.6%, COc1cc(CCC(=O)OCC(=O)Nc2cccc(S(N)(=O)=O)c2)cc(OC)c1OC -6.23%, C/C(=N\NC(=O)c1ccc(NS(=O)(=O)c2cccs2)cc1)c1ccc2ccccc2c1 -21.6%, O=C(Nn1c(SCc2ccc([N+](=O)[O-])cc2)nc2ccccc2c1=O)c1ccc(F)cc1 -26.2%, CCC1C=C(c2ccccc2)C=CN=C1N(CC)CC (configuration not stated) -4.96%, Cc1nc(CC(=O)NNS(=O)(=O)c2ccc(F)c(Cl)c2)cs1 -9.95%, CCOc1ccccc1NC(=O)C1CCC(CNc2c(N3CCOCC3)c(=O)c2=O)CC1 (configuration not stated) -25.1%, N#Cc1ccc(N2Cc3ccccc3/C2=N/C(=O)Nc2ccc(Cl)cc2)cc1 -24.3%, O=S(=O)(NCCc1ccncc1)c1ccccc1 -10.2%, Cc1c(Cl)cccc1NC(=S)NCc1ccc2c(c1)OCO2 -5.45%, COc1ccc(C)cc1NC(=O)CSc1ccc(Cl)cc1 -13.4%, O=C(C(=O)N1CCc2ccccc2C1)N1CCc2ccccc2C1 -4.51%, N#CC1=C(SCc2ccc(C#N)cc2)N=C(N)C(c2nc(-c3ccccc3)cs2)C12CCCCC2 (configuration not stated) -15.3%, Cc1cnc(NC(=O)CSc2nnc(-c3ccccc3)n2Cc2ccccc2)s1 -9.73%

Potency, active:
COCCOC(=O)c1sc(=S)n(CCOC)c1N 28.2 µM, O=C(c1ccc(S(=O)(=O)c2ccccc2)cc1)N1CCCCCC1 17.8 µM, COc1cc(NS(=O)(=O)c2ccc(N/C=C(\C=O)c3nc4cc(Cl)ccc4o3)cc2)nc(OC)n1 14.1 µM, Cc1ccc(-c2n[nH]c(=S)n2/N=C/c2cc3c(cc2[N+](=O)[O-])OCO3)cc1 1.58 µM, O=[n+]1c2c(n([O-])c3cc(Br)ccc31)CCC2 11.2 µM, O=C(O)c1c(Br)c(Br)c(Br)c(Br)c1C1c2ccc(O)cc2Oc2cc(O)ccc21 2.51 µM, O=C(CCC(=O)c1cccs1)NCc1ccccc1 31.6 µM, COc1ccc(Br)cc1C(=O)NC(=S)Nc1cc(-c2nc3ccccc3[nH]2)ccc1C 28.2 µM, CC(C)c1ccc(N2CCN(C(=O)c3ccccc3NC(=O)/C=C(\C(=O)O)c3ccccc3)CC2)cc1 35.5 µM, CC(C)Cc1cc(C(=O)Nc2cc(Br)ccc2O)no1 25.1 µM, CCn1c(CNc2ccc(OC)cc2)nnc1SCC(=O)c1ccc(OC)cc1 14.1 µM, CCOc1ccc(-n2c(N)c(C(=O)NCC3CCCO3)sc2=S)cc1 (configuration not stated) 8.91 µM, Cn1c(=NC(=O)CSCC(=O)N2CCCCC2)sc2ccccc21 22.4 µM, CS(=O)(=O)Nc1ccc(C(=O)N2CCCC2)cc1 20 µM, COc1ccccc1-n1cnc2cc(NS(=O)(=O)c3ccccc3)ccc21 14.1 µM, O=C(/C=C/c1ccccc1[N+](=O)[O-])NCC1CCCO1 (configuration not stated) 4.47 µM, Oc1cc2c(cc1O)CN(C(=S)NCCc1ccc(Cl)cc1)CCC2 14.1 µM, C=CCNC(=O)CSc1nc2sc(C)c(C)c2c(=O)[nH]1 14.1 µM, COc1ccc(S(=O)(=O)Nc2ccc(O)c(Sc3nc4ccccc4s3)c2)cc1 25.1 µM, CC(Cc1cccs1)NC(=O)c1cccc(Cl)c1 (configuration not stated) 7.94 µM
